Results filed as inconclusive are left out. Where a call stands in place of a potency, no number is given. Calls of active or inactive are those of the source. Calls follow the shape of the dose curve; as a rule, active = well fitted inhibition curve with a large enough effect; inconclusive = small, poorly fitted or top-dose-only effect; inactive = flat fitted curve, though single readings scatter. Where a SMILES comes first, the peptide text is derived from it.

Sequence of Glutathione peroxidase 1 (Homo sapiens) (P07203 whole entry, looked up): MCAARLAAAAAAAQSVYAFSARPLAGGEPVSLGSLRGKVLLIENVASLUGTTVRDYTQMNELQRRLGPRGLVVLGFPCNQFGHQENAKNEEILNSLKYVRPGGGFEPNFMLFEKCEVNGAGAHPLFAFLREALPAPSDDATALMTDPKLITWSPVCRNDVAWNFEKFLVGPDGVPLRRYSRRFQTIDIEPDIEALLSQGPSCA

The experiment addresses Glutathione peroxidase 1 (Homo sapiens) (UniProt P07203). Kind of experiment: Primary qHTS Assay for Inhibitors of Recombinant Selenoprotein Glutathione Peroxidase 1 (GPX1) (AID 1845191). Also: nearly all actives have a fitted effect of over 65% in size. To be noted: recombinant GPX1, GR-coupled NADPH fluorescence, 15 min; series mostly up to 27.7 µM. Summed up: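 Recombinant GPX1 (10 nM final) was preincubated with compound for 30 min at room temperature, then reacted with 1 mM GSH, 0.5 mM CHP, 0.5 mM NADPH and 100 nM glutathione reductase; NADPH fluorescence (340/450 nm) was read at 0 and 15 min.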
As to `CSCC[C@H](NC(=O)[C@H](CO)NC(=O)[C@H](CCC(=O)O)NC(C)=O)C(=O)N[C@H](C=O)CC(=O)O` (Ac-ESMD-aldehyde), the Potency result is “inactive”.

For the molecule `COC(=O)C(CC1CCCC1)c1ccc(S(C)(=O)=O)cc1` (configuration not stated), the Potency result is “inactive”. For `CC(O)C1CCC2C3CCC4CC(OC5OC(C(=O)O)C(O)C(O)C5O)CCC4(C)C3CCC12C` (configuration not stated) the value was “inactive”; for `C/C=C(\C)C(=O)OC[C@H]1O[C@@H](O[C@H]2[C@@H](O[C@H]3O[C@H](CO)[C@@H](O)[C@H](O)[C@H]3O[C@@H]3O[C@H](CO)[C@@H](O)[C@H](O)[C@H]3O)O[C@H](COC(=O)/C(C)=C/C)[C@@H](O)[C@@H]2O)[C@H](O)[C@@H](O)[C@@H]1O`, “inactive”. `CC(C)=CCc1c(O)cc2oc3cc(C)cc(O)c3c2c1C`: the Potency result was “inactive”.

Regarding `C=C1C(OC(C)=O)CCC2(C)CC3(O)OC(=O)C(C)=C3CC12` (configuration not stated), the Potency result is “inactive”. With `C=CC1(C)C=C2CC[C@H]3[C@@](C)(C(=O)O)CCC[C@]3(C)C2CC1` (some centres not stated) the entry was “inactive”. In the case of `CNC(C)C(=O)NC(C(=O)N1CCCC1C(=O)Nc1cccc2ncccc12)C(C)C` (configuration not stated), the Potency result is “inactive”. For `Cc1cn(-c2cc(NC(=O)c3ccc(C)c(Nc4nccc(-c5cnccn5)n4)c3)cc(C(F)(F)F)c2)cn1` the value was “inactive”. For `NC(=O)[C@H](Cc1ccccc1)NC(=O)[C@H](CCCN=C(N)N)NC(=O)C12CC3CC(CC(C3)C1)C2` the value was “inactive”.

For the molecule `C=C1C2(C)CC3C4(C)C=CC(=O)OC(C)(C)C4CCC3(C)C1(C(=O)OC)C(=O)C(C)(O)C2=O` (configuration not stated), the Potency result was “inactive”.

On to `CC1(C)CC2C(O)C3=C(CC(C)(O)C2C1)C(=O)OC3` (configuration not stated), for which the Potency result was “inactive”.

These data come from PubChem BioAssay (NCATS).
